Assay results reported in PubChem BioAssay.
Inconclusive results are not listed. Active and inactive are the calls of the source.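 Rule for the calls, unless noted: active = differentiation response of at least 50%, scaled between solvent and reference control, from cells with both markers; inactive = the rest.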

What was measured:
[1] = yeast TOR pathway RPL19A-GFP modulators, primary screen, cell-based, S. cerevisiae, multiplex flow cytometry (AID 1862; in the data active = percent of DMSO control GFP below about 86%;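 note: lower values mimic rapamycin by blocking the RPL19A rise seen in DMSO cells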); details: S. cerevisiae RPL19A-GFP strain, flow cytometry fluorescence, 3 h; at 10 µM; stronger effect = lower value
[2] = modulators of MEP2-GFP levels in yeast, primary screen, S. cerevisiae, multiplex flow cytometry (AID 1867;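 active = GFP response, as percent of the DMSO control, above the screen-wide mean plus 3 SD, about 139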;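 note: median GFP channel fluorescence of barcode-gated MEP2-GFP cells measured by flow cytometry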); details: S. cerevisiae MEP2-GFP strain, 3 h, at 10 µM, stronger effect = higher value, 100% means same as DMSO wells
[3] = modulators of CIT2-GFP expression in yeast, primary screen, S. cerevisiae, GFP fusion, multiplex flow cytometry (AID 1870;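 active = percent response above a set limit, the screen-wide mean plus 3 SD, cut at about 130% in these data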;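 note: barcoded CIT2-GFP strain pooled with four other GFP strains with rapamycin as positive control; median GFP fluorescence per well over plate mean of DMSO wells so 100% = DMSO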); details: 3 h, at 10 µM, stronger effect = higher value
[4] = modulators of LAP4-GFP expression in yeast, primary screen, S. cerevisiae, multiplex flow cytometry (AID 1873;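 active = GFP signal, as percent of the solvent control, above the screen mean plus 3 SD, about 149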); details: 3 h, at 10 µM, stronger effect = higher value
[5] = modulators of AGP1-GFP expression in yeast TOR pathway, primary screen, cell-based, multiplex flow cytometry, S. cerevisiae (AID 1887;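 active = GFP signal above the screen-wide mean plus 3 SD, that is over about 124.5% of the solvent control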;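 note: AGP1-GFP fusion strain of S. cerevisiae within a five-strain barcoded multiplex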); details: 3 h, at 10 µM, stronger effect = higher value
[6] = inhibitors of CD8+ T cell-vesicle binding, pilot screen, LFA-1/ICAM-1 modulator project, MLPCN validation set, flow cytometry (AID 2523;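 active = response below a set limit, under 55% cells CD8-positive and vesicle-bound, and CD8 cells' 90th-percentile brightness under 279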;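 for vesicle binding response: mean PE anti-B7-1 fluorescence of CD8+ cells relative to row control; 100% = QL9-loaded vesicles with DMSO vehicle in the same plate row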); details: 2C mouse CD8+ T cells, at 7 µM, stronger effect = lower value; double positive events: measured here: CD8+/vesicle+ event percentage
[7] = target: Integrin beta-1 (Homo sapiens) + Integrin alpha-4 (Homo sapiens) (UniProt P13612+P05556); assay: inhibition of HUTS-21 binding to VLA-4, pilot screen, VLA-4 allosteric modulator project, U937 cells, HUTS-21 mAb, flow cytometry, validation set (AID 2674;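 active = inhibition above 50%, about 3 SD of the validation set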;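 note: antibody binding induced by the VLA-4 ligand LDV present at three times its Kd; 0% = LDV ligand with antibody and no compound and 100% = antibody without LDV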); details: HUTS-21 LIBS mAb binding, at 6.7 µM, stronger effect = higher value, binding induced by LDV ligand
[8] = superoxide lowering in aged yeast cells, pilot screen, validation compound set (AID 2706;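 active = superoxide response below 65% of plate, a cut near 3 SD across the whole screen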;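 note: yeast exposed to compound for one week at 30 degrees C before staining; 100% = mean of all compound wells on the same plate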); details: S. cerevisiae aging, superoxide DHE fluorescence; at 10 µM; stronger effect = lower value
[9] = target: Beta-adrenergic receptor kinase 1 (Homo sapiens) (UniProt P25098); assay: GRK2 binders displacing RNA aptamer, biochemical, validation, human GRK2, bead flow cytometry (AID 488806;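 active = aptamer binding inhibition above 30%, about 3 SD of noise from non-fluorescent compounds; inactive = inhibition at or below 30%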); details: bead-bound GRK2, FAM-aptamer displacement, at 10 µM, stronger effect = higher value
[10] = target: Beta-2 adrenergic receptor (Homo sapiens) (UniProt P07550); assay: beta2AR agonists driving receptor internalization, pilot screen, cell-based, FAP fluorogen, flow cytometry, validation set (AID 504459;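 active = percent response above 42, roughly 3 SD of non-fluorescent test compounds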;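 note: agonist-driven loss of surface beta2AR via internalization measured by FAP dye flow cytometry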); details: Am2.2-beta2AR cells, FAP surface receptor flow cytometry; at 10 µM; stronger effect = higher value
[11] = target: AP-2 complex subunit beta (Homo sapiens) (UniProt P63010); assay: inhibitors of arrestin peptide binding to AP2, pilot screen, biochemical, validation set, GST-AP2 beads, flow cytometry (AID 504541;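 active = inhibition above 54%, about 3 SD of non-fluorescent compounds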;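 note: AP2 carries R879A mutation and is captured from E. coli lysate; bead-bound FITC arrestin peptide fluorescence measuring arrestin peptide binding to AP2; 0% = DMSO wells and 100% = excess unlabeled arrestin peptide control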); details: FITC arrestin peptide, at 10 µM, stronger effect = higher value, AP2 beta2 appendage fragment, R879A mutant
[12] = yeast V-ATPase proton transport modulators, S. cerevisiae, pHLuorin, HTS validation (AID 504600; in the data active = response above about 15%;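 note: plate controls were DMSO for no effect and reference compound for full effect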); details: S. cerevisiae pHLuorin cytosolic pH, at 10 µM, stronger effect = higher value
[13] = system: anti-desmoglein-3 scFv antibody binding to human DSG3; assay: inhibitors of anti-DSG3 scFv binding to DSG3, pilot screen, biochemical, validation compound set, bead-based, flow cytometry (AID 588368;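 active = binding below the plate cutoff, the plate median minus 3 SD, with a reading above zero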;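 note: signal is the median channel fluorescence of bead-bound GFP antibody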); details: Protein G beads, DSG3-Fc, scFv-GFP binding, at 10 µM, stronger effect = lower value
[14] = inhibitors of fungal efflux pumps CDR1, CDR2, MDR1, pilot screen, validation compound set, multiplex, phenotypic (AID 588506;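 active = efflux inhibition above 0.42, the validation set average plus 4 SD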;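 note: Nile Red retained in cells so higher fluorescence means more efflux inhibition; 0 = negative control wells and 1 = enniatin B 25 µM full block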); details: S. cerevisiae pump-expressing triplex, Nile Red efflux flow cytometry; at 10 µM; stronger effect = higher value; the pumps come from Candida albicans
[15] = target: ATP-binding cassette sub-family B member 6 (Homo sapiens) (UniProt Q9NP58); assay: ABCB6 transporter inhibitors, pilot screen, K562-ABCB6 cells, flow cytometry, validation set (AID 588550;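 active = inhibition above the screen-wide mean plus 3 SD, about 51%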;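 note: 0% = DMSO wells and 100% = benzethonium chloride 70 µM positive control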); details: K562-ABCB6 porphyrin accumulation, 1 h, at 10 µM, stronger effect = higher value
[16] = promoters of myeloid differentiation in arrested cells, primary screen, cell-based, GFP/MAC1 double positive, flow cytometry, validation set (AID 588685); details: ER-HoxA9 marrow cells, stronger effect = higher value, normalized: vehicle 0, fulvestrant 100;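 note: compound exposure lasts four days before antibody staining and flow analysis; 0% = DMSO wells and 100% = 5 µM fulvestrant positive control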

Sequence of AP-2 complex subunit beta (Homo sapiens) (P63010 whole entry, looked up, the tested form may be a part, one chain of several): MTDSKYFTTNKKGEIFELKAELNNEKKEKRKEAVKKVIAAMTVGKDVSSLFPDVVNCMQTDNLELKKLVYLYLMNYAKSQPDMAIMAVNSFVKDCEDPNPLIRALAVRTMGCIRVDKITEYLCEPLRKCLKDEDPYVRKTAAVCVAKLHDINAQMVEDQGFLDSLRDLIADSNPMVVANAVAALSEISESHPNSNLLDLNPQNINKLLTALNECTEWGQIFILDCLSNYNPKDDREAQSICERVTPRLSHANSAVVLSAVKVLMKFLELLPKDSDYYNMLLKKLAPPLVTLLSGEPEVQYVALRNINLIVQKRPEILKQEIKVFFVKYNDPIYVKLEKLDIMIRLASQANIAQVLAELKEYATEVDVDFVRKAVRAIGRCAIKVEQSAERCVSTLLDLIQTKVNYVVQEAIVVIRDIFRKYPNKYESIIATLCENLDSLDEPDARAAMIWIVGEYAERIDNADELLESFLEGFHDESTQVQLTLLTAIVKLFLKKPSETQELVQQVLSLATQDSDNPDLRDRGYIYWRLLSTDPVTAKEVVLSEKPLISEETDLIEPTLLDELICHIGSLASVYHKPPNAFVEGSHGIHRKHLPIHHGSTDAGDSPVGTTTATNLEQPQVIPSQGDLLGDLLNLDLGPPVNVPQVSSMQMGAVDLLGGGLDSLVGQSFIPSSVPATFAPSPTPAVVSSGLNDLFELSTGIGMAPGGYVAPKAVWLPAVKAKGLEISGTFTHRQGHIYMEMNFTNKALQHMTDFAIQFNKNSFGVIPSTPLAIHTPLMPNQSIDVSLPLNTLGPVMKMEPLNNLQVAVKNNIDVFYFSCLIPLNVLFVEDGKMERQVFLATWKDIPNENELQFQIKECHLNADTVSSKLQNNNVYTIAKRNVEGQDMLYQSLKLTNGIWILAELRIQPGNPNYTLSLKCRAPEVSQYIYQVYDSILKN
Sequence of Beta-adrenergic receptor kinase 1 (Homo sapiens) (P25098 whole entry, looked up): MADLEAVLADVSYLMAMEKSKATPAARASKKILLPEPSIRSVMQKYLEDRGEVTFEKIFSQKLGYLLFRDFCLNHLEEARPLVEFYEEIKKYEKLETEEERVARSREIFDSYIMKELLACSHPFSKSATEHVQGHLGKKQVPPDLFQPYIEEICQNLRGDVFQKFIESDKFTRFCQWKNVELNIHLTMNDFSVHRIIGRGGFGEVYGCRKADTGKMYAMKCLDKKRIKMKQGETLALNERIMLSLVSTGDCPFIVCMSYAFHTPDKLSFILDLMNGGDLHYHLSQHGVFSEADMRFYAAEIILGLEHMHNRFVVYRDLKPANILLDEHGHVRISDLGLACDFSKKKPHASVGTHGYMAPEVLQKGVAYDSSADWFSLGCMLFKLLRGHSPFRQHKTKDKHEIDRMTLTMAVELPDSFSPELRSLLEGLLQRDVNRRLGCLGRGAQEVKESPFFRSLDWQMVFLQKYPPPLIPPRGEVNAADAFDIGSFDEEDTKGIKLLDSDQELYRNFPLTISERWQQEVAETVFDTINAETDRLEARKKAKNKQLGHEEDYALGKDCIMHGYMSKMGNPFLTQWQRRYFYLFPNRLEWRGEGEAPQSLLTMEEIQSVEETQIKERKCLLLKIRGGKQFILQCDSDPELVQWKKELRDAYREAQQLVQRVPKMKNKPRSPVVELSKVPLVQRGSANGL
Sequence of Beta-2 adrenergic receptor (Homo sapiens) (P07550 whole entry, looked up): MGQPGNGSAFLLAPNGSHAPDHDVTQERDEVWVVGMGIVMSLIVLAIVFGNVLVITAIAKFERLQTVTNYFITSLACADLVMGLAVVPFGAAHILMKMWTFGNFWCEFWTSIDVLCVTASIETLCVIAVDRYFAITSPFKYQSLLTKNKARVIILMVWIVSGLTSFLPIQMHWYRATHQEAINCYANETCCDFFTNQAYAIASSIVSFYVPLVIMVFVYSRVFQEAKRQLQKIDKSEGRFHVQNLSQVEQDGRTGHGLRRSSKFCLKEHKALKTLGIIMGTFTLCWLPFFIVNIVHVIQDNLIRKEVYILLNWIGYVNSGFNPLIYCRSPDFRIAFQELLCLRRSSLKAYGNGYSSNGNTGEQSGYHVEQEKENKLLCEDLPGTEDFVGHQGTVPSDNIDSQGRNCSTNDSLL
Sequence of ATP-binding cassette sub-family B member 6 (Homo sapiens) (Q9NP58 whole entry, looked up): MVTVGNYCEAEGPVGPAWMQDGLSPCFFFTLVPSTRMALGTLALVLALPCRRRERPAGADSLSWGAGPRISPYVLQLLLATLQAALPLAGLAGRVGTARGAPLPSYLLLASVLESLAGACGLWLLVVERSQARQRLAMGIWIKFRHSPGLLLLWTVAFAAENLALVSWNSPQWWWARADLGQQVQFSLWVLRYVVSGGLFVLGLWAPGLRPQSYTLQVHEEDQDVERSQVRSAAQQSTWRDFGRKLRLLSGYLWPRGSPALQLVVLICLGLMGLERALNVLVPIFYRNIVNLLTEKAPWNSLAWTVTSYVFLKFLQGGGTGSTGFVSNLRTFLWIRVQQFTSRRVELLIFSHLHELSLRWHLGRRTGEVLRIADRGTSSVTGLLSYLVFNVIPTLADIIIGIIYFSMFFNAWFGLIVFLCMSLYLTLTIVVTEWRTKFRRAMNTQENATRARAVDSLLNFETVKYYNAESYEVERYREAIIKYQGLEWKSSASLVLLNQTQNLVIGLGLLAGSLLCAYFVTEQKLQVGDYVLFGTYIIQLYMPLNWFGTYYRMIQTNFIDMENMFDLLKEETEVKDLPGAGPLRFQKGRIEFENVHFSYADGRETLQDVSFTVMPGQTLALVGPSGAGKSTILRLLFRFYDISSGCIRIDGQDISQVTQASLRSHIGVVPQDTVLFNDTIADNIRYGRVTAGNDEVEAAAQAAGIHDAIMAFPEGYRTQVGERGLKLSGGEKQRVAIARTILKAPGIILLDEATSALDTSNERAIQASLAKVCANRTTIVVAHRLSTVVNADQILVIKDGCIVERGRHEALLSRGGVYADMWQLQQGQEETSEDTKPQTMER
Sequence of Integrin beta-1 (Homo sapiens) + Integrin alpha-4 (Homo sapiens) (P05556 whole entry, looked up): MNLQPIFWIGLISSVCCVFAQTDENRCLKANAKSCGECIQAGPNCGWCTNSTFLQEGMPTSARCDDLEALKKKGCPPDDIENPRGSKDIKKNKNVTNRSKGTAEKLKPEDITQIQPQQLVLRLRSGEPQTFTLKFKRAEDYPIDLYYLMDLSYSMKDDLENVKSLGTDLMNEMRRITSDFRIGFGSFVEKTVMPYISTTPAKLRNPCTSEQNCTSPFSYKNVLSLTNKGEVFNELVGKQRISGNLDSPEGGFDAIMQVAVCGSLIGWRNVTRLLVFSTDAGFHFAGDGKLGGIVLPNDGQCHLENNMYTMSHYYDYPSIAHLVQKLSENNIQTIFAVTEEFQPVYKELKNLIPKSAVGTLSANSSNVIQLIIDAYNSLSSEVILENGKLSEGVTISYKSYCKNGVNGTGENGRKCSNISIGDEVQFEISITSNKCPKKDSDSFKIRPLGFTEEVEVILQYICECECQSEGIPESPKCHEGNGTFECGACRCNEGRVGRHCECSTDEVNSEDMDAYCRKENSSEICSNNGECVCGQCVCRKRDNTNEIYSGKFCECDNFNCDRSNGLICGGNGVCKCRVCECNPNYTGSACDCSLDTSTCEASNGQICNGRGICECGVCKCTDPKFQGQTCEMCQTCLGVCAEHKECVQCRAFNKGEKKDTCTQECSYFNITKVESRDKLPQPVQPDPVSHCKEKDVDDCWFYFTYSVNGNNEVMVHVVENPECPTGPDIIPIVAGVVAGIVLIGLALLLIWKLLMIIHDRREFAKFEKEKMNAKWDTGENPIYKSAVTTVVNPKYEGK
Sequence of Integrin beta-1 (Homo sapiens) + Integrin alpha-4 (Homo sapiens) (P13612 whole entry, looked up): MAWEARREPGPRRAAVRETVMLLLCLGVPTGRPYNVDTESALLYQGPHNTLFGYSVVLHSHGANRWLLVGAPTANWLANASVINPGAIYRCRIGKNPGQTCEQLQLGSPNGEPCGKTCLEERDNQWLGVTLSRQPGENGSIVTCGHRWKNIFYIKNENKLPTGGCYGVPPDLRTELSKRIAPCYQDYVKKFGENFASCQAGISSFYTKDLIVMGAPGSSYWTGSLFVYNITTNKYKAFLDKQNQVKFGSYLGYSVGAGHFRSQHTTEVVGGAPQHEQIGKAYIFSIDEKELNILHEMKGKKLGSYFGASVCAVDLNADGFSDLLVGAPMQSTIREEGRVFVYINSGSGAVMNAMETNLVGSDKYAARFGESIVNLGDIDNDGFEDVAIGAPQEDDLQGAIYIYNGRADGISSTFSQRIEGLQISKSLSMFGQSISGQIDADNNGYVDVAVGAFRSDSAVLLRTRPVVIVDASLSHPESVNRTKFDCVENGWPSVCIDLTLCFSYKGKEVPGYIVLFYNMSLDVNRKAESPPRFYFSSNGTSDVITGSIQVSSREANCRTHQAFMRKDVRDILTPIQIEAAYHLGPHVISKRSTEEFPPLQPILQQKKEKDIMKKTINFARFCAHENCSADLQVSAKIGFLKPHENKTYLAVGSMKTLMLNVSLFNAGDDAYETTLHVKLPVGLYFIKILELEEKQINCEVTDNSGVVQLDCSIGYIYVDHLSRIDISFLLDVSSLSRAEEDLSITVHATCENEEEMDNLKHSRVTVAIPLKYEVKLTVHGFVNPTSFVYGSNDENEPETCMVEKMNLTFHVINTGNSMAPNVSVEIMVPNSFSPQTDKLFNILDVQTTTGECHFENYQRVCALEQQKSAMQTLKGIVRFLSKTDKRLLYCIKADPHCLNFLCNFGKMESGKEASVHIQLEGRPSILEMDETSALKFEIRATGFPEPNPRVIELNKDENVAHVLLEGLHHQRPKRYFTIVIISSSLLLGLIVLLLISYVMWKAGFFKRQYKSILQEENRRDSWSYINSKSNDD

C[C@H]([C@@H](N)C(=O)N[C@@H](C(=O)O)[C@@H]1O[C@H](n2ccc(=O)[nH]c2=O)[C@@H](O)[C@H]1O)[C@@H](O)c1ccc(O)cn1
percent of DMSO control GFP [1]: 91.5% (inactive) | GFP response vs DMSO [2]: 130% (inactive) | percent response of DMSO control [3]: 93.9% (inactive) | GFP response vs DMSO [4]: 82.5% (inactive) | GFP response, % of DMSO [5]: 84.5% (inactive) | double positive events [6]: 59.1% | vesicle binding response [6]: 184% (inactive) | inhibition [7]: -9.06% (inactive) | superoxide response (% of plate) [8]: 117% (inactive) | aptamer binding inhibition [9]: 7% (inactive) | response [10]: -4.72% (inactive) | inhibition [11]: 5.36% (inactive) | response [12]: 2.7% (inactive) | binding (% of control) [13]: 104% (inactive) | efflux inhibition (fraction of control) [14]: -0.06 (inactive) | inhibition [15]: 9% (inactive) | differentiation response [16]: 4.09% (inactive)

COc1ccc2[nH]cc(C3N4CC5(C)CN3CC(C)(C4)C5=O)c2c1 (configuration not stated)
percent of DMSO control GFP [1]: 103% (inactive) | GFP response vs DMSO [2]: 103% (inactive) | percent response of DMSO control [3]: 107% (inactive) | GFP response vs DMSO [4]: 103% (inactive) | GFP response, % of DMSO [5]: 107% (inactive) | double positive events [6]: 59.2% | vesicle binding response [6]: 138% (inactive) | inhibition [7]: 9.63% (inactive) | superoxide response (% of plate) [8]: 105% (inactive) | aptamer binding inhibition [9]: -2% (inactive) | response [10]: -5.37% (inactive) | inhibition [11]: 10.8% (inactive) | response [12]: 1.5% (inactive) | binding (% of control) [13]: 101% (inactive) | efflux inhibition (fraction of control) [14]: -0.08 (inactive) | inhibition [15]: 2% (inactive) | differentiation response [16]: -11.9% (inactive)

O=C(O)COc1ccc2occ(C(=O)c3ccccc3)c2c1
percent of DMSO control GFP [1]: 99.8% (inactive) | GFP response vs DMSO [2]: 106% (inactive) | percent response of DMSO control [3]: 101% (inactive) | GFP response vs DMSO [4]: 96% (inactive) | GFP response, % of DMSO [5]: 92.9% (inactive) | double positive events [6]: 63.9% | vesicle binding response [6]: 180% (inactive) | inhibition [7]: 15.1% (inactive) | superoxide response (% of plate) [8]: 107% (inactive) | aptamer binding inhibition [9]: 4% (inactive) | response [10]: -5% (inactive) | inhibition [11]: 0.98% (inactive) | response [12]: 0.64% (inactive) | binding (% of control) [13]: 94.2% (inactive) | efflux inhibition (fraction of control) [14]: -0.17 (inactive) | inhibition [15]: 3% (inactive) | differentiation response [16]: 7.09% (inactive)

CC(C)c1ccc(/C=C/C(=O)O)cc1
percent of DMSO control GFP [1]: 96.3% (inactive) | GFP response vs DMSO [2]: 105% (inactive) | percent response of DMSO control [3]: 81.5% (inactive) | GFP response vs DMSO [4]: 161% (active) | GFP response, % of DMSO [5]: 83.4% (inactive) | double positive events [6]: 56.5% | vesicle binding response [6]: 218% (inactive) | inhibition [7]: 7.76% (inactive) | superoxide response (% of plate) [8]: 99.5% (inactive) | aptamer binding inhibition [9]: 3% (inactive) | response [10]: 3.14% (inactive) | inhibition [11]: 3.59% (inactive) | response [12]: 1.59% (inactive) | binding (% of control) [13]: 94.5% (inactive) | efflux inhibition (fraction of control) [14]: -0.35 (inactive) | inhibition [15]: 4% (inactive) | differentiation response [16]: -2.4% (inactive)

CCOc1ccc2nc(S(N)(=O)=O)sc2c1
percent of DMSO control GFP [1]: 101% (inactive) | GFP response vs DMSO [2]: 104% (inactive) | percent response of DMSO control [3]: 99.7% (inactive) | GFP response vs DMSO [4]: 100% (inactive) | GFP response, % of DMSO [5]: 103% (inactive) | double positive events [6]: 55.1% | vesicle binding response [6]: 103% (inactive) | inhibition [7]: 0.25% (inactive) | superoxide response (% of plate) [8]: 102% (inactive) | aptamer binding inhibition [9]: 5% (inactive) | response [10]: 3.56% (inactive) | inhibition [11]: -2.81% (inactive) | response [12]: -4.65% (inactive) | binding (% of control) [13]: 101% (inactive) | efflux inhibition (fraction of control) [14]: -0.29 (inactive) | inhibition [15]: 7% (inactive) | differentiation response [16]: -13.3% (inactive)

O=C1CC(c2ccc(O)cc2)Oc2cc(O)cc(O)c21 (configuration not stated)
percent of DMSO control GFP [1]: 107% (inactive) | GFP response vs DMSO [2]: 99.3% (inactive) | percent response of DMSO control [3]: 107% (inactive) | GFP response vs DMSO [4]: 104% (inactive) | GFP response, % of DMSO [5]: 110% (inactive) | double positive events [6]: 61.7% | vesicle binding response [6]: 238% (inactive) | inhibition [7]: -31.6% (inactive) | superoxide response (% of plate) [8]: 91.7% (inactive) | aptamer binding inhibition [9]: 1% (inactive) | response [10]: -11.3% (inactive) | inhibition [11]: -6.71% (inactive) | response [12]: 4.67% (inactive) | binding (% of control) [13]: 94.3% (inactive) | efflux inhibition (fraction of control) [14]: -0.26 (inactive) | inhibition [15]: 9% (inactive) | differentiation response [16]: 1.22% (inactive)
